According to PubChem BioAssay (NCATS):
Inconclusive results are not listed. Entries that show only a call come without a potency. Values without a mark were called inactive. Calls of active or inactive are those of the source. Unless noted, the call rests on the fitted dose curve; in most records, active means well fitted curve in the direction sought with a large enough effect; inconclusive means small, poorly fitted or top-dose-only effect, or another doubt; inactive means no such curve, though single readings can be large; an effect the other way counts as inactive or inconclusive.

Columns and labels:
[1] = target: Voltage-gated inwardly rectifying potassium channel KCNH2 (Homo sapiens) (UniProt Q12809); test: qHTS Assay for Small Molecule Inhibitors of the Human hERG Channel Activity (AID 588834);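 further: lower thallium flux fluorescence means stronger hERG block; nearly all actives have a fitted effect of over 50% in size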; further: potency means the concentration at half of the fitted maximal effect
Chain of Voltage-gated inwardly rectifying potassium channel KCNH2 (Homo sapiens) (Q12809 whole entry, looked up): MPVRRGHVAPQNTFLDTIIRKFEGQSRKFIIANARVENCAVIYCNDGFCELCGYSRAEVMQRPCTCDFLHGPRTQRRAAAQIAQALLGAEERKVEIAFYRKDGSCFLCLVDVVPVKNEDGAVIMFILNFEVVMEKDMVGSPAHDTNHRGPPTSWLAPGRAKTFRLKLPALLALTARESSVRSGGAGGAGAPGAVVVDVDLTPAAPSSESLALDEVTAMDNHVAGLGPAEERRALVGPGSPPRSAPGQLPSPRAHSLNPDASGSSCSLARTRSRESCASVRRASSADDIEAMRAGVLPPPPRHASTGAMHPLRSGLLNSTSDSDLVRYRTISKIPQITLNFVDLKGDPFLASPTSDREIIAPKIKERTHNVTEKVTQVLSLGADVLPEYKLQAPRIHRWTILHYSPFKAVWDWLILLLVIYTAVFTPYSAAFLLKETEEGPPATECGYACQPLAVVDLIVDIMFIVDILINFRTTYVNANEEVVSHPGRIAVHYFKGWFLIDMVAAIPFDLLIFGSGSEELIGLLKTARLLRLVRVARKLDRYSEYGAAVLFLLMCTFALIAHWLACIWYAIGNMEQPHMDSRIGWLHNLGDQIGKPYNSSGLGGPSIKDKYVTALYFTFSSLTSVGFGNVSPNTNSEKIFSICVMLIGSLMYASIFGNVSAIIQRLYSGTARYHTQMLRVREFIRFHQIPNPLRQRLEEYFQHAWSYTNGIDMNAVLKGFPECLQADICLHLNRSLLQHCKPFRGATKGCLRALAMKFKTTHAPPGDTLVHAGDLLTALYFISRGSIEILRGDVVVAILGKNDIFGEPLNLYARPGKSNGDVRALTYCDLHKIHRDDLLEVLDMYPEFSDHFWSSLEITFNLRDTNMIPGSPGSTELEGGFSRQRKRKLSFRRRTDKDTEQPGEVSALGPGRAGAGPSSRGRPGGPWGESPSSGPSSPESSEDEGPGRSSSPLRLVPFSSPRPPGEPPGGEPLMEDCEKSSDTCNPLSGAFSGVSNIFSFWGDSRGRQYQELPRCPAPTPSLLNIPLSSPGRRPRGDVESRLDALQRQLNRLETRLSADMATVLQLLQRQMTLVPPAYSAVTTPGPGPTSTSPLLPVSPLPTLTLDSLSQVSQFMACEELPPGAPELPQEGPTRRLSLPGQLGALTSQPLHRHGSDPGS
Procedure, shortened: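 Kinetic FDSS fluorescence; U2OS + hERG BacMam (~100 virus particles/cell); FluxOR Tl+ flux; ~10 min cpd; AC50 (Hill).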

[2] = target: Luciferin 4-monooxygenase (Photinus pyralis) (UniProt P08659); test: Biochemical firefly luciferase enzyme assay for NPC (AID 624030); further: nearly all actives have a fitted effect of over 70% in size; further: potency means the concentration at half of the fitted maximal effect
Chain of Luciferin 4-monooxygenase (Photinus pyralis) (P08659 whole entry, looked up): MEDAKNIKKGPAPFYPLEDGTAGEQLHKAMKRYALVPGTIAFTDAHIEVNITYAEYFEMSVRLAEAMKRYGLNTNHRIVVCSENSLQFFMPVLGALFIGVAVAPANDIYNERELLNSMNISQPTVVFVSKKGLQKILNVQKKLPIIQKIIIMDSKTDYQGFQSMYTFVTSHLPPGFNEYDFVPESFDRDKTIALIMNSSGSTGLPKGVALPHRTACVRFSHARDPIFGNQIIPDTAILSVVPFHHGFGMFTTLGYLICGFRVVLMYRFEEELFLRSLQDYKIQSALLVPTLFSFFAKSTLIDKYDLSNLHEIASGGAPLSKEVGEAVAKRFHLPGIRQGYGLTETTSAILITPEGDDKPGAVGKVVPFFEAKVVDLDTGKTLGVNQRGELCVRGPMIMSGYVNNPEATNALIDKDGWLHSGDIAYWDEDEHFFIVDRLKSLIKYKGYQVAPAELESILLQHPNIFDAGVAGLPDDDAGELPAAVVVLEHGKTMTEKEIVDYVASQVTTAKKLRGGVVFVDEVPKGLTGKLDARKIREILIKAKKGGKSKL
Procedure, shortened: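 Direct inhibition of firefly luciferase enzyme (10 nM final, 50 mM Tris Acetate) assessed by luminescence within 5 minutes. Percent activity scaled between DMSO and PTC124 positive control, with concentration-effect curves classified by fit quality and response.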

[3] = S16 Schwann cell PMP22 intronic element firefly luciferase assay (AID 624032); further: nearly all actives have a fitted effect of over 30% in size; further: potency means the concentration at half of the fitted maximal effect
Procedure, shortened: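 Luciferase reporter of PMP22 intronic-element expression in stably transfected S16 rat Schwann cells, read by ONE-Glo luminescence after 24 h compound exposure at 37 C. Activity scaled between DMSO (0%) and positive-control PTC124; concentration-effect curves quality-classified.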

[4] = S16 Schwann cell viability assay (CellTiter-Glo assay) (AID 624031); further: nearly all actives have a fitted effect of over 70% in size; further: potency means the concentration at half of the fitted maximal effect
Procedure, shortened: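 Following overnight culture in 10% FBS DMEM, parental S16 rat Schwann cells are dosed for 24 h at 37 °C. Viability is read as CellTiter-Glo luminescence and expressed as % activity relative to DMSO (0%) and no-cell wells.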

[5] = S16 Schwann cell PMP22 intronic element beta-lactamase assay (AID 624044; calls by dose curve; further: nearly all actives have a fitted effect of over 15% in size); conditions: S16 rat Schwann cells, PMP22 element beta-lactamase FRET, 24 h; ratio activity, negative = inhibition: at 38.3 µM (top of the series) unless noted
Procedure, shortened: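 Rat S16 Schwann cells with beta-Lac driven by a PMP22 intronic element, compound-treated 24 h at 37 °C. LiveBLAzer FRET B/G read: 460 nm normalized to potassium clavulanate vs DMSO; 535 nm FRET as viability; concentration-effect curves classified.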

| Structure (SMILES) | Potency [1] | Potency [2] | Potency [3] | Potency [4] | ratio activity, negative = inhibition [5] |
| --- | --- | --- | --- | --- | --- |
| C[C@H](CCCC(C)(C)O)[C@H]1CC[C@H]2[C@@H]3CC=C4C[C@@H](O)CC[C@]4(C)[C@H]3CC[C@]12C | inactive | inactive | inactive | – | – |
| CC(C)CCCCCCc1ccc(O)cc1 | inactive | inactive | – | inactive | -8.37% |
| COc1cc(NCCCC(C)N)c2ncccc2c1 (stereo unspecified) | inactive | inactive | 6.42 µM (active) | – | – |
| O[C@@H]([C@H](O)[C@H](O)CBr)[C@H](O)CBr | inactive | inactive | – | inactive | 3.07% |
| CC(C)CCC[C@@H](C)[C@H]1CC[C@H]2[C@@H]3CC[C@@H]4C[C@H](O)CC[C@]4(C)[C@H]3CC[C@]12C | inactive | inactive | inactive | – | – |
| N#Cc1ccc2c(c1)N(CCCN1CCC(O)CC1)c1ccccc1S2 | 14.1 µM (active) | inactive | – | inactive | -13.2% |
| CC(CCc1ccc(O)cc1)NCC(O)c1ccc(O)cc1 (stereo unspecified) | 1.78 µM (active) | inactive | – | inactive | -5.84% |
| CC(=O)N[C@@H]1C(O[C@H]2O[C@H](C(=O)O)C(O)[C@H](O)[C@H]2O)[C@H](O)[C@@H](CO)O[C@H]1O[C@@H]1C(C(=O)O)O[C@@H](O[C@H]2[C@H](O)[C@@H](CO)OC(O)[C@@H]2NC(C)=O)[C@H](O)[C@H]1O (stereo partly specified) | inactive | inactive | – | inactive | 1.9% |
| COc1ccc2c(c1)OC(C)(C)C(c1ccccc1)C2c1ccc(OCCN2CCCC2)cc1 (stereo unspecified) | 10 µM (active) | inactive | – | 32.2 µM (active) | -10.8% |
| CCCCCCCCCC(=O)NO | inactive | inactive | – | inactive | 5.56% |
| O=C1N=C2SCCN2C(=O)C1Cc1ccc(Cl)cc1 (stereo unspecified) | inactive | inactive | – | inactive | 0.0729% |
| O=c1[nH]c(=O)n([C@H]2C[C@H](O)[C@@H](CO)O2)cc1/C=C/Br | inactive | inactive | – | inactive | -1.39% |
| CSc1nc2cc(Oc3cccc(Cl)c3Cl)c(Cl)cc2[nH]1 | 31.6 µM (active) | inactive | – | inactive | -0.19% |
| CCCCCCCCCCCCOCCCN | inactive | inactive | – | inactive | 0.509% |
| O=P(O)(O)OC[C@H](O)CO | inactive | inactive | – | inactive | 2.95% |
| NC(=O)Oc1ccc(Cc2ccccc2)cc1 | inactive | inactive | – | inactive | -0.76% |
| CC(C)OC(=O)Nc1ccc2nc(-c3cscn3)[nH]c2c1 | inactive | 9.07 µM (active) | inactive | – | – |
| O=C1NCCN1c1ncc([N+](=O)[O-])s1 | inactive | inactive | inactive | inactive | 1.39% [at 17.1 µM] |
| COC(=O)C(CN)c1c[nH]c2ccc(OC)cc12 (stereo unspecified) | inactive | inactive | – | inactive | 0.76% |
| C=CC[N+]1([C@H]2C[C@H]3[C@@H]4CC[C@H]5C[C@H](O)[C@@H](N6CCOCC6)C[C@]5(C)[C@H]4CC[C@]3(C)[C@H]2OC(C)=O)CCCC1 | inactive | inactive | – | inactive | -0.444% |
| CCCOC(=O)c1ccccc1O | inactive | inactive | – | inactive | 5.82% |
| Cn1cc(NC(=O)c2cc(NC(=O)c3cc(NC=O)cn3C)cn2C)cc1C(=O)NCCC(=N)N | inactive | inactive | – | inactive | 5.48% |
| C#C[C@]1(O)CC[C@@H]2[C@H]3CCC4=CC(=O)CC[C@H]4[C@H]3C(=C)C[C@@]21CC | inactive | inactive | – | inactive | -9.17% (active) |
| FC(F)(F)C(F)(F)C(F)(F)C(F)(F)C(F)(F)F | inactive | inactive | – | inactive | 0% |

| Structure (SMILES) | Potency [1] | Potency [2] | Potency [3] | Potency [4] | ratio activity, negative = inhibition [5] |
| --- | --- | --- | --- | --- | --- |
| Cn1c(O)c(N=NC(N)=S)c2ccccc21 | inactive | inactive | inactive | – | – |
| COc1ccc(/C=C/C(=O)O)cc1 | inactive | inactive | – | inactive | 1.76% |
| Cc1ncc(C[n+]2csc(CCOP(=O)(O)O)c2C)c(N)n1 | inactive | inactive | – | inactive | -8.96% |
| C=CC(=O)O | inactive | inactive | – | inactive | -7.38% |
| CN(Cc1ccccc1)Cc1ccccc1 | inactive | inactive | – | inactive | 0.417% |
| COc1cc(S(C)=O)ccc1-c1nc2ncccc2[nH]1 (stereo unspecified) | inactive | inactive | – | inactive | -7.74% |
| COC1=C(OC)C(=O)C(C/C=C(\C)CC/C=C(\C)CC/C=C(\C)CC/C=C(\C)CC/C=C(\C)CC/C=C(\C)CC/C=C(\C)CC/C=C(\C)CC/C=C(\C)CCC=C(C)C)=C(C)C1=O | inactive | inactive | – | inactive | 0.236% |
| COc1ccc(-c2noc(CC(=O)O)c2-c2ccc(OC)cc2)cc1 | inactive | inactive | – | inactive | -1.01% |
| OC/C=C/c1ccccc1 | inactive | inactive | – | inactive | -1.9% |
| Cc1cccc(C)c1NC(=O)NC1=CCCN1C | inactive | inactive | – | inactive | 3.11% |
| COc1ccc(C(=O)CCC(=O)O)c2ccccc12 | inactive | inactive | – | inactive | -1.03% |
| Cc1cc2nc3c(=O)[nH]c(=O)nc-3n(C[C@H](O)[C@H](O)[C@H](O)COP(=O)(O)OP(=O)(O)OC[C@H]3O[C@@H](n4cnc5c(N)ncnc54)[C@H](O)[C@@H]3O)c2cc1C | – | inactive | inactive | inactive | – |
| CCC(O)c1ccccc1 (stereo unspecified) | – | inactive | inactive | inactive | – |
| CCSc1ccc2c(c1)N(CCCN1CCN(C)CC1)c1ccccc1S2 | – | inactive | inactive | inactive | – |
| O=C1c2ccccc2C(=O)C1c1ccc(Cl)cc1 | inactive | – | – | inactive | -9.28% |
| C[C@@](Cc1ccc(O)c(O)c1)(NN)C(=O)O | inactive | – | – | inactive | – |
| CCC(Cc1c(I)cc(I)c(O)c1I)C(=O)O (stereo unspecified) | inactive | – | inactive | inactive | 3.55% |
| CCOc1cc(-c2nccc3cc(OC)c(OC)cc23)cc(OCC)c1OCC | inactive | inactive | – | – | -11.1% |
| CC(CN(C)C)CN1c2ccccc2Sc2ccc(C(F)(F)F)cc21 (stereo unspecified) | 11.2 µM (active) | inactive | – | – | -9.58% |
| O=C(O[C@H]1CN2CCC1CC2)N1CCc2ccccc2[C@@H]1c1ccccc1 | – | inactive | – | inactive | – |
| COc1ccc(/C=N/NC(=O)c2ccncc2)c(C(=O)O)c1OC | – | inactive | – | inactive | – |
| C(=C\c1ccncc1)/c1ccccc1 | inactive | – | inactive | – | -6.31% |
| CC(=O)N=c1sc(S(N)(=O)=O)nn1C | inactive | inactive | inactive | – | -0.416% [at 17.1 µM] |
| O=S(=O)(O)CC(S)CS (stereo unspecified) | inactive | – | – | inactive | – |

| Structure (SMILES) | Potency [1] | Potency [2] | Potency [3] | Potency [4] | ratio activity, negative = inhibition [5] |
| --- | --- | --- | --- | --- | --- |
| CN(C)C(=O)CCSC(SCCC(=O)O)c1cccc(/C=C/c2ccc3ccc(Cl)cc3n2)c1 (stereo unspecified) | inactive | 2.87 µM (active) | inactive | – | -0.229% |
| COc1ccc(/C=C/C(=O)OCCC(C)C)cc1 | – | 11.4 µM (active) | – | inactive | – |
| CC1CCC(NC(=O)N(CCCl)N=O)CC1 (stereo unspecified) | inactive | – | inactive | inactive | 2.89% |
| CN(C)C=Nc1c(I)cc(I)c(CCC(=O)O)c1I | inactive | – | inactive | inactive | 2.26% |
| O=C(c1cc2ccccc2o1)N1CCN(Cc2ccccc2)CC1 | inactive | – | – | inactive | 2.34% |
| C=CC[C@@H]1/C=C(\C)C[C@H](C)C[C@H](OC)[C@H]2O[C@@](O)(C(=O)C(=O)N3CCCC[C@H]3C(=O)O[C@H](/C(C)=C/[C@@H]3CC[C@@H](O)[C@H](OC)C3)[C@H](C)[C@@H](O)CC1=O)[C@H](C)C[C@@H]2OC | inactive | inactive | – | – | -24.4% |
| CN(C)c1ccc(C(=C2C=CC(=[N+](C)C)C=C2)c2c(O)c(S(=O)(=O)[O-])cc3cc(S(=O)(=O)O)ccc23)cc1 | inactive | 14.4 µM (active) | 36.1 µM (active) | – | 1.14% |
| CCOC(=O)Cc1ccc(-c2ccccc2)cc1 | inactive | – | inactive | inactive | 4.96% |
| c1ccc2c(c1)Sc1ccccc1N2CCN1CCCC1 | 15.8 µM (active) | inactive | – | – | -1.68% |
| NC(N)=NCC1COc2ccccc2O1 (stereo unspecified) | – | inactive | inactive | inactive | – |
| Cc1cccc(Nc2ncccc2C(=O)O)c1C | inactive | – | inactive | inactive | 6.34% |
| CC(C)(C)c1ccc2c(S(=O)(=O)O)c(C(C)(C)C)ccc2c1 | inactive | – | inactive | inactive | -0.38% |
| CN(C)CCCSc1ccccc1NC(=O)/C=C/c1ccccc1 | – | inactive | inactive | inactive | – |
| Oc1ccc(Cl)c2c1CCC2 | inactive | inactive | – | – | -4.38% |
| CCN(CC)CCCC(C)Nc1cc(/C=C/c2ccccc2Cl)nc2cc(Cl)ccc12 (stereo unspecified) | 14.1 µM (active) | inactive | – | – | -1.08% |
| COc1cc(C)c(/C=C/C(C)=C/C=C/C(C)=C/C(=O)O)c(C)c1C | inactive | – | 0.572 µM (active) | inactive | -28.2% |
| O=C(OCc1ccccc1)c1cccnc1 | inactive | – | – | inactive | – |
| CN1c2c(nc(N)[nH]c2=O)NCC1CNc1ccc(C(=O)NC(CCC(=O)O)C(=O)O)cc1 (stereo unspecified) | – | inactive | inactive | inactive | – |
| O=P(O)(O)OP(=O)(O)O | – | inactive | 1.81 µM (active) | inactive | – |
| O=C(/C=C/c1cccc(F)c1)NC1CC1 | inactive | inactive | inactive | – | 2.97% |
| NC(=S)N=Nc1ccc(NN=C(N)N)cc1 | – | 11.4 µM (active) | inactive | 10.2 µM (active) | – |
| Cc1cccc(C)c1NC(=O)C1CCCCN1C (stereo unspecified) | – | inactive | inactive | inactive | – |
